Reference: PubChem BioAssay AID485270 (The Scripps Research Institute Molecular Screening Center, 2010)
Screen size: about 330,000 compounds; about 5,800 (1.8%) were called active. This is one part of a sample in which actives are shown more often than they occur. Unmarked numbers belong to inactive results. No stated cut-off is given here; in the data, active means inhibition mostly above about 38% (no sharp cut-off); inactive means mostly below about 40%.

What follows are compounds tested against Orexin/Hypocretin receptor type 1 (Homo sapiens) (UniProt O43613) (assay: blocks the human orexin 1 receptor (AID 485270;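 further: 0% = agonist challenge alone and 100% = reference antagonist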)). Conditions: OX1R-expressing cells, FRET antagonist read-out; at 6.6 µM; stronger effect = higher value.
Orexin/Hypocretin receptor type 1 (Homo sapiens), sequence (O43613 whole entry, looked up): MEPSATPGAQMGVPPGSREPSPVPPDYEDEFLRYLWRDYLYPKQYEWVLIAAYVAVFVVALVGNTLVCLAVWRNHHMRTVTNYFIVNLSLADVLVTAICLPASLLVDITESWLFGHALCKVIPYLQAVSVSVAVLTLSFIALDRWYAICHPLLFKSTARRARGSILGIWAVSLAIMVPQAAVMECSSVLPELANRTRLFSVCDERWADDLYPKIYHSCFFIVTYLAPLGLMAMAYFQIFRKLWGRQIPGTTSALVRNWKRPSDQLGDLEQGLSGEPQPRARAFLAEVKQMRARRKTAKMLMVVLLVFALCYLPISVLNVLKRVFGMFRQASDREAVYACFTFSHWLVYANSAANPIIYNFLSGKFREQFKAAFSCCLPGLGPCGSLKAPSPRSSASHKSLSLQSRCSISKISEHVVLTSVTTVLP
For `COc1cc(/C=C/C(=O)OCC(=O)NCCCc2ccccc2)ccc1O`, the inhibition was 5.75%. `COc1ccc2c(CC(=O)NNC(=O)c3ccccc3F)coc2c1` was tested, and the inhibition was 7.98%. In the case of `O=C(NC(Nc1nc2ccc([N+](=O)[O-])cc2s1)(C(F)(F)F)C(F)(F)F)c1ccccc1`, the inhibition is reported as 89.4% (active). With `COc1cc(OC)c2c(-c3cccc(-c4cccc(N)c4)c3)cc(=O)oc2c1` the inhibition was 7.11%. With `CCN(CC)C(=O)[C@H]1CC(CC(=O)NCc2ccco2)C(=O)N2CCc3c([nH]c4ccccc34)[C@]12C` (stereo partly drawn) the inhibition was 6.65%. `Cc1ccc(CNC(=O)c2ccc3c(c2)S(=O)(=O)c2ccccc2C3=O)cc1` showed an inhibition of 61.7%. In the case of `O=C(Nc1ccccc1C(=O)Nc1ccncc1)c1ccc([N+](=O)[O-])cc1`, the inhibition is reported as 16.2%. `Cc1c(/C=N/N2C(=O)C3C4C=CC(C4)C3C2=O)c2ccccc2n1C` (stereo not drawn) gave an inhibition of 1.17%. `CC[C@]12c3[nH]c4ccc(Cl)cc4c3CCN1C(=O)[C@@H](CC(=O)NCCCOC)C[C@@H]2C(=O)N1CCN(C(=O)C2CC2)CC1` gave an inhibition of -3.2%. For `Cc1noc(C)c1S(=O)(=O)N(C)C[C@H]1Oc2ccc(NC(=O)C3CC3)cc2C(=O)N([C@H](C)CO)C[C@@H]1C`, the inhibition was 3.87%. `Cc1ccc(C(=O)Cn2cc([N+](=O)[O-])nc2C)cc1` gave an inhibition of 16.2%. In the case of `COc1ccccc1N1CC(C(=O)NCCN2C(=O)S/C(=C\c3cccnc3)C2=O)CC1=O` (stereo not drawn), the inhibition is reported as 29.4%. `Cc1ccc(NC(=O)CSc2nnc(-c3cnccn3)n2Cc2ccco2)cc1C` showed an inhibition of 18.9%. In the case of `Cc1ccc2c(c1)NC(=O)[C@@]1(C)[C@@H](c3ccccc3)[C@H]3COc4ccc(Cl)cc4[C@@H]3N1C2=O`, the inhibition is reported as 27.8%. With `Nc1[nH][nH]c(=O)c1N=Nc1ccc2c(c1)OCO2` the inhibition was 84.8% (active). `O=c1c2cc(-c3ccccc3)sc2nc2n1N=C(c1cccs1)CS2` was tested, and the inhibition was 49.2% (active). Work on `CC(OC(=O)c1ccc(Cl)cc1O)C(=O)NCCC1=CCCCC1` (stereo not drawn) yielded an inhibition of 5.93%. Work on `CCN(C(=O)CSc1cccc[n+]1[O-])c1ccccc1` yielded an inhibition of 0.91%. Compound `NC[C@H](Cc1ccccc1)NCCc1cc(C(F)(F)F)cc(C(F)(F)F)c1` has an inhibition of 4.07%. `COc1cccc(NC(=O)CN(C)C(=O)Cc2ccc(Cl)cc2Cl)c1` showed an inhibition of 17.8%. For `CC(=O)N1CCCc2cc(S(=O)(=O)N3CCCC(C(=O)N4CCN(c5cccc(Cl)c5)CC4)C3)ccc21` (stereo not drawn), the inhibition was 39.7% (active). `COc1ccc(-c2noc(CCC(=O)N3CCN(c4cccc(C)c4)CC3)n2)cc1` gave an inhibition of 7.06%. Compound `CN1OC(COC(=O)c2ccc(Cl)cc2)CC1c1ccccc1` (stereo not drawn) has an inhibition of -0.66%.
